Active and inactive are the calls of the source. Rule for the calls: active = hit-call score of the fitted dose curve at least 0.9, where 1 is the maximum; inactive = score below 0.9.

The nature of this assay: CCTE_Shafer_MEA_dev_network_spike_duration_std: CCTE's Neural Network Formation Assay for Standard Deviation of Network Spike Duration, Shafer Lab (AID 2284052).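 Note: area under curve of spike duration SD across recording days 5 to 12; hits are decreases in network spike duration SD versus DMSO vehicle.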 The procedure, abridged: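 Developing networks of rat cortical neurons were exposed over twelve days in vitro on 48-well MEA plates. Trapezoidal AUC of recordings (DIV 5–12) was analysed for signal loss relative to DMSO vehicle.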
With `C=CC(=O)OCC(F)(F)C(F)(F)C(F)(F)C(F)(F)COC(=O)C=C`, the outcome was inactive.
For `O=C(O)C(F)(F)C(F)(F)C(F)(F)F` the value was “inactive”; for `CC(C)(C)C(=O)CC(=O)C(F)(F)C(F)(F)C(F)(F)F`, “inactive”; for `FC(F)(F)C(F)(F)CNCC(F)(F)C(F)(F)F`, “inactive”.
`Cc1ccc(S(=O)(=O)OCC(F)(F)C(F)(F)C(F)(F)C(F)(F)C(F)(F)C(F)F)cc1`: the call was inactive.
For `O=S(=O)(OCC(F)F)C(F)(F)F` the value was “inactive”.
Take `OCC(F)(F)C(F)(F)C(F)(F)F`: the outcome was inactive.
The same measure for `CC(CCl)OP(=O)(OC(C)CCl)OC(C)CCl` (stereo not drawn): “inactive”; for `FC(F)(F)C(F)(F)C(F)(F)C(F)(F)C(F)(F)CCI`: “inactive”.
As to `O=C(O)C(F)(F)C(F)(F)C(F)(F)C(F)(F)C(F)(F)C(F)(F)C(F)(F)C(F)(F)Cl`, the outcome was inactive.
With `O=C(O)C=C(C(F)(F)F)C(F)(F)F`, the compound was classed as inactive.
For `O=S(=O)(OCCOC(F)(F)F)C(F)(F)F` the value was “inactive”; for `OCC(F)(F)C(F)(F)C(F)(F)C(F)F`, “inactive”.
`OC[C@@H](O)[C@@H](O)[C@H](O)[C@@H](O)CO`: the call was inactive.
For the compound `OCC(F)(F)C(F)(F)C(F)(F)C(F)(F)C(F)(F)C(F)F`, the compound was called inactive.
For `N=C(N)C(F)(F)C(F)(F)C(F)(F)C(F)(F)C(F)(F)C(F)(F)C(F)(F)F` the value was “inactive”.
Take `O=C(O)C(F)(F)C(F)(F)C(F)(F)C(F)(F)C(F)(F)C(F)(F)C(F)(F)C(F)(F)C(F)(F)C(F)F`: the compound was classed as inactive.
For `O=P(O)(O)OCCC(F)(F)C(F)(F)C(F)(F)C(F)(F)C(F)(F)C(F)(F)F` the value was “inactive”; for `NC(=O)C(F)(F)C(F)(F)C(F)(F)C(F)(F)F`, “inactive”; for `O=C(O)C(F)(F)C(F)(F)C(F)F`, “inactive”.
For `OCCCC(F)(F)C(F)(F)C(F)(F)F` the value was “inactive”.
The same measure for `COC(=O)CCC(F)(F)C(F)(F)C(F)(F)C(F)(F)F`: “inactive”.
Turning to `FC(F)(F)C(F)(F)C(F)(F)C(F)(F)C(F)(F)C(F)(F)CC1CO1` (stereo not drawn), the compound was called inactive.
